# The source made the active and inactive calls. Rule for the calls: active = hit-call score of the fitted dose curve at least 0.9, where 1 is the maximum; inactive = score below 0.9.
# Target: human Serotonin Receptor 5-HT5A Agonism, HTR5A (gene 3361) (UniProt P47898)
# Assay: ERF_FR_GPCR_hHTR5A: Eurofins (ERF) G Protein-Coupled Receptor (GPCR) Radioligand Binding LeadHunter Assay for human Serotonin Receptor 5-HT5A Agonism
# Method: ERF_FR_GPCR_hHTR5A is a biochemical, single-readout assay that uses extracted gene-proteins in a cell-free assay. Measurements were taken 2 hour after chemical dosing in a 96-well plate. See 5-HT5A Human Serotonin GPCR Binding (Agonist Radioligand) Assay, Cerep.ERF_FR_GPCR_hHTR5A is an assay component calculated from the ERF_FR_GPCR_hHTR5A assay. It is designed to measure radioligand binding using a type of binding reporter as detected by scintillation counting with radiometry technology.Data from the assay component ERF_FR_GPCR_hHTR5A was analyzed at the assay endpoint, ERF_FR_GPCR_hHTR5A, in the positive analysis fitting direction relative to DMSO as the negative control and baseline of activity. Using a type of binding reporter, gain-of-signal activity can be used to understand changes in binding as they relate to gene HTR5A. To generalize the intended target to other relatable targets, this assay endpoint is annotated to the gpcr intended target family, where the subfamily is serotonin.
# Human cells are incubated for 120 minutes at 37 C with [3H]LSD ligand (1.5 nM) and serotonin as control inhibitor. Test Sample Requirements: Minimum for 1) Screen: 60 ul of 10 mM stock -OR- 1 mg (pre-weighed) for 10 uM final testing. 2) Dose Response: 90 ul of 10 mM stock -OR- 1 mg (pre-weighed) for a top concentration at 10 uM.
# Chain of human Serotonin Receptor 5-HT5A Agonism, HTR5A (gene 3361) (P47898 whole entry, looked up): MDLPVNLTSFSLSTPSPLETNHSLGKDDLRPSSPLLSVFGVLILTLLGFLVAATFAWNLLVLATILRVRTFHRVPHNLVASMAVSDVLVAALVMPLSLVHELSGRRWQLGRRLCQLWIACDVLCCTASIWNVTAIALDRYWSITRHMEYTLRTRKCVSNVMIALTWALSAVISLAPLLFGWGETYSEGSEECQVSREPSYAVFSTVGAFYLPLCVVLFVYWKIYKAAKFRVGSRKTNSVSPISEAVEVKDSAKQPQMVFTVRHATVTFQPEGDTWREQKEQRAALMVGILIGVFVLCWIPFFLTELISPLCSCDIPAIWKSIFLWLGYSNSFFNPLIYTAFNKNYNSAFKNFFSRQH
row,Structure (SMILES),AC50
1,O=C(/C=C/c1ccc(O)cc1)CC(=O)/C=C/c1ccc(O)cc1,1680 nM (active)

# Reference: PubChem BioAssay AID2284191 (EPA ToxCast)
